GluA2 TARP mod: modulators of GluA2-stargazin AMPA receptor complexes, primary screen, cell-based, membrane potential dye; AID 1259245, 2017; Voltage-dependent calcium channel gamma-2 subunit (Mus musculus) + Glutamate receptor 2 …; 40,000 tested, 3.5% active; calls only at 30 µM; HEK293 GluA2+stargazin, membrane potential dye (FDSS), glutamate EC50; hits were called plate by plate, in both directions;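 active = any of four per-well response measures lying three or more SD from its plate-wide compound average, in either direction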
GIRK2 activator: activators of NPY4-receptor-primed GIRK2 channels, summary, cell-based, HEK293, thallium flux; G protein-activated inward rectifier potassium channel 2 (Homo sapiens), P48051; HEK293 GIRK2/NPY4 cells, thallium flux fluorescence; activation (% efficacy), % for hits at 37.5 µM; 34,000 tested, under 10 active; AID 1259324, 2017;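 active = primary screen hit, no activity in plain HEK293 cells, and in GIRK2-only cells above 5% efficacy rising with concentration; inactive = the rest, including fluorescent compounds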;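 also: efficacy is normalized control-subtracted fluorescence 15 s after thallium addition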
Target sequence (P48051 whole entry, looked up): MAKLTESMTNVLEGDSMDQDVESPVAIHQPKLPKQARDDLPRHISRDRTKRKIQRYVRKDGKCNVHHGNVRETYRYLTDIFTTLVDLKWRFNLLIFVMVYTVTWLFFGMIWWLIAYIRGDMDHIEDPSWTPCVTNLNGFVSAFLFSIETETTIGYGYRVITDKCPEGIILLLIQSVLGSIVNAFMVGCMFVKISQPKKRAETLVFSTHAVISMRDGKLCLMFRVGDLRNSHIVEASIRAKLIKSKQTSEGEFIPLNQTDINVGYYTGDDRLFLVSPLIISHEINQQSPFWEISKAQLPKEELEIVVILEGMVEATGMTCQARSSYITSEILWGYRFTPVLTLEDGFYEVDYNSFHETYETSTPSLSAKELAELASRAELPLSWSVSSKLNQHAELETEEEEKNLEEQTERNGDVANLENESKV
* = called active by the depositor; i = inactive; / = no result shown; + = active, no number. This excerpt belongs to a sample that is enriched for hits.

SMILES	GluA2 TARP mod	GIRK2 activator
Cc1nc2c(c(=O)c3ccccc3n2C)c(=O)n1-c1ccccc1	i	/
COCCn1c(SCc2ccc(Cl)cc2)nc2cc(C(=O)NC(C)C)ccc2c1=O	i	i
CCOC(=O)C1CCN(C(=O)C2(c3cccs3)CCOCC2)CC1	i	i
C=CCNC(=O)Nc1nc(C(=O)OCC)cs1	i	i
Cc1cc(=O)[nH]c(SCC(=O)N2CCN(C(c3ccccc3)c3ccccc3)CC2)n1	i	/
Cn1c(=O)c2c(SCC(=O)NC(C)(C)C)ccnc2n(C)c1=O	i	i
CS(=O)(=O)c1ccc(C(=O)Nc2nnc(-c3ccc(Br)s3)o2)cc1	i	i
COc1cc(S(=O)(=O)Nc2cc(Cl)ccc2O)c(OC)cc1Cl	+	i
CC(C)(C)n1ncc2c(=O)n(CCC(=O)N3CCN(c4ccccc4Cl)CC3)cnc21	i	i
CC(NC(=O)c1ccc(S(=O)(=O)N2CCOCC2)o1)c1ccccc1 (stereo not given)	i	i
Cc1ccnc(OCC(=O)NCCN2CCOCC2)n1	/	i
CN(C1CC1)S(=O)(=O)c1ccc(C(=O)Nc2ccc3c(c2)OCO3)cc1	+	i
COc1ccccc1CNC(=O)Cc1csc(Nc2cccc(Cl)c2)n1	i	i
Cn1c(=O)c2c(nc(N=Nc3c(O)[nH]c4ccccc34)n2CCc2ccccc2)n(C)c1=O	i	/
Cn1c(=O)c2cc(C(=O)NCCc3ccc(S(N)(=O)=O)cc3)sc2n(C)c1=O	+	i
CCOC(=O)c1c(NC(=O)c2cc(C)nn2C)sc2c1CCN(CC)C2	+	i
Cc1cc(C)n(CCNC(=O)/C=C/c2ccco2)n1	i	i
COC(=O)N1CCC(CNC(=O)CCc2ccccc2)CC1	+	i
COc1ccc(S(=O)(=O)CC(=O)Nc2ccc3c(c2)C(=O)NC3=O)cc1	i	i
COc1ccc(OC)c(-c2ccc(=O)n(Cc3ccc(Cl)cc3Cl)n2)c1	i	i
CCOC(=O)C1C(=O)CC(C)(O)C(C(=O)OCC)C1c1ccc(C)cc1 (stereo not given)	+	i
O=C(NCCc1c[nH]c2ccccc12)c1csc(Nc2ccccc2)n1	/	i
Cc1ccc(C)c(Cn2c(C3CC(=O)N(Cc4ccccc4)C3)nc3ccccc32)c1 (stereo not given)	i	/
CCOc1ccc2ccccc2c1C(=O)NCC(C)(O)c1ccccc1 (stereo not given)	/	i
Cc1ccc(Cl)cc1N1CCN(C(=O)c2snc(C(=O)N3CCCC3)c2N)CC1	i	i
SMILES	GluA2 TARP mod	GIRK2 activator
COc1cccc(CNC(=O)C(=O)Nc2ccc3c(c2)N(C(=O)C(C)C)CCC3)c1	+	i
CC1(C)CC2CC(C)(CN2Cc2c(O)ccc3ccccc23)C1 (stereo not given)	+	/
Cc1ccc2nc(NC(=O)c3ccc(=O)n(Cc4cccc(F)c4)n3)sc2c1	i	i
Cn1c(=O)c2c(SCC(=O)N3CCOCC3)ccnc2n(C)c1=O	+	/
CN(C1CC1)S(=O)(=O)c1ccc(C(=O)Nc2sc3c(c2C(N)=O)CCCCC3)cc1	i	i
COC(=O)N1CCC(CNS(=O)(=O)c2ccc3c(c2)CCCC3)CC1	i	i
COc1ccc(S(=O)(=O)N2CCCCC2CC(=O)NC2CCCCCC2)cc1 (stereo not given)	+	/
COc1cc(NC(=O)c2cc(Br)ccc2Cl)ccc1N1CCCCC1=O	i	i
O=C(Nc1ccc2c(c1)OCO2)C1CCN(c2ccc(-c3ccc(Cl)cc3)nn2)CC1	+	i
O=C(C1CC1)N1CCc2ccc(NS(=O)(=O)c3ccc4c(c3)OCCO4)cc21	i	i
COc1ccccc1CNC(=O)C1CCN(c2ccc(-c3ccc(F)cc3)nn2)CC1	i	i
COc1ccc(C(=O)Nc2sc3c(c2-c2nc4ccccc4s2)CCN(C(C)C)C3)cc1OC	+	/
CCCCCCCCCn1c(N2CCNCC2)nc2c1c(=O)[nH]c(=O)n2C	+	9.0%*
CC(=O)N1CCc2c(sc(NC(=O)c3cc(C)no3)c2C#N)C1	i	i
O=C(c1ccc2c(c1)OCO2)N1CCN(c2ccc(-c3ccncc3)nn2)CC1	i	i
COc1ccc(N(C)S(=O)(=O)c2ccsc2-c2nc(-c3ccc(SC)cc3)no2)cc1	+	i
COc1ccccc1-c1csc(/C(C#N)=C2\C=CC=CN2C)n1	+	i
CC1(C)C(=O)NCCN1C(=O)Cc1ccc(S(C)(=O)=O)cc1	i	i
